Data on twelve compounds can be found in PubChem BioAssay.

A short description of test [1]: reducers of endogenous Her2 protein level, primary screen, SKBR3 breast tumor cells, AlphaScreen, ATP viability (AID 461;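 active = Her2 level under about 52% in both replicate screens, with viability over 70% of control, limit read from the data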;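 for Her2 level: lower value means less Her2 protein in the cells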;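 for viability: percent of carrier control wells set as 100% viability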). The conditions noted are these: 18-24 h, measured here: SKBR3 viability, ATP luminescence, at 10 µM.
The target in test [2] is Receptor tyrosine-protein kinase erbB-2 (Homo sapiens) (UniProt P04626). The description is as above. The conditions noted are these: 18-24 h, at 10 µM, stronger effect = lower value.
Sequence of Receptor tyrosine-protein kinase erbB-2 (Homo sapiens) (P04626 whole entry, looked up): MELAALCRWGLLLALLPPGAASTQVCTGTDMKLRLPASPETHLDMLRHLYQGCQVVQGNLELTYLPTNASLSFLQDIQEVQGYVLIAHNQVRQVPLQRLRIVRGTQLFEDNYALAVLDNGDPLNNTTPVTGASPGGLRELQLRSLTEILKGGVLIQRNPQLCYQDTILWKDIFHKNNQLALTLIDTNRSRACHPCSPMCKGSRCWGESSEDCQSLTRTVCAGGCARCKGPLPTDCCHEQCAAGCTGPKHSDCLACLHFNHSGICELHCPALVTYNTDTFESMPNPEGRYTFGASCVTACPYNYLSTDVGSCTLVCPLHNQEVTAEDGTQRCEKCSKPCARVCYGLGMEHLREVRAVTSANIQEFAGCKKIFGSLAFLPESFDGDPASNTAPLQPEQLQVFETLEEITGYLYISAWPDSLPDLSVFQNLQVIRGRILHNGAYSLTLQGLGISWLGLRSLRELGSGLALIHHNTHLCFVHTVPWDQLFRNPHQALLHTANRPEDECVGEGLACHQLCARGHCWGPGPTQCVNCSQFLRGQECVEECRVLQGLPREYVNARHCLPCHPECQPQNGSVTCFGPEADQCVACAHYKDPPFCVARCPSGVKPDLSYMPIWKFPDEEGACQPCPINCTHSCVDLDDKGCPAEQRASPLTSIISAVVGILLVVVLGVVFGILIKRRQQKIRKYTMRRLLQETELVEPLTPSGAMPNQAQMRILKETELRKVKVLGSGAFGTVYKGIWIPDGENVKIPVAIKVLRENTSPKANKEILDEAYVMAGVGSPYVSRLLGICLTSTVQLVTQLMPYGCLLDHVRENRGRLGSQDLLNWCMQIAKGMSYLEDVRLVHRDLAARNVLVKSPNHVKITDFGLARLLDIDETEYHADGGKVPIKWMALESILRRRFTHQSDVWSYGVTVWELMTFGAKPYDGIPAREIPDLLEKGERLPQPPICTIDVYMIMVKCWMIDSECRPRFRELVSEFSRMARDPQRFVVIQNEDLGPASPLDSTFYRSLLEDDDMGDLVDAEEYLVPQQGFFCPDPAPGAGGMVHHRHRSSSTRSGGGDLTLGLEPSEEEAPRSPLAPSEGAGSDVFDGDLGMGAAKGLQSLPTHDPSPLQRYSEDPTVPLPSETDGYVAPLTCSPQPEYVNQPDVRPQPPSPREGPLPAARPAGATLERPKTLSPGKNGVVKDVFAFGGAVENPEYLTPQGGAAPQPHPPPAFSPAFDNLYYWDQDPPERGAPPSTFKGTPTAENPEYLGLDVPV
A short description of test [3]: SK-BR-3 cell growth inhibitors, pilot screen, 24 h, human (AID 572).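 Note: compound exposure lasted between 18 and 24 h rather than exactly 24 h; 100% = carrier-treated control wells.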 The conditions noted are these: SK-BR-3 viability, CellTiter-Glo luminescence, at 10 µM, stronger effect = lower value. A general note: ATP-based viability assays read luminescence as a measure of living cells.
Test [4] can be described thus: HUVEC growth inhibition – cell-based, human, primary screen (AID 575;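 active = viability at or below 30% in both replicate assays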;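 note: 100% = median of untreated cell wells with 0.1% DMSO on each plate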). The conditions noted are these: HUVEC proliferation, CellTiter-Glo luminescence, 72 h; at 10 µM; stronger effect = lower value.
Test [5] in a line: growth inhibitors of H69AR lung tumor, primary screen, human, duplicate replicates (AID 580;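 active = viability at or under a set limit in both replicates, limit being median viability minus 3 SD, cut at about 48% in these data, passing the limit was not always enough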;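 note: 100% = mean luminescence of untreated wells and 0% = no signal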). The conditions noted are these: H69AR lung tumor cells viability, ATP luminescence, 72 h; at 10 µM; stronger effect = lower value.
A short description of test [6]: reversal of MRP1-mediated doxorubicin resistance, pilot screen, H69AR cells, doxorubicin co-treatment (AID 601;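 active = viability loss from added drug above about 55%, and viability with drug at most 40%, in both replicates, limit read from the data, passing the limit was not always enough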). The conditions noted are these: CellTiter-Glo, 72 h, at 10 µM; for differential viability (reversal): stronger effect = higher value.
Test [7] in a line: 384-well plate pilot, post-Golgi transport modulator project, inhibition of yeast transport mutant growth (AID 636; in the data active = inhibition above about 31%). The conditions noted are these: absorbance 615 nm, about 18 h, stronger effect = higher value.
Test [8] can be described thus: growth suppression of yeast trafficking mutant, preliminary HTS, modulators of trafficking downstream of Golgi apparatus project, 1536-format plate, OD 615 nm (AID 637; in the data active = inhibition above about 30%). The conditions noted are these: yeast transport mutant growth, absorbance 615 nm, 18 h; stronger effect = higher value.
Test [9] in a line: OD615 S. cerevisiae growth inhibition, permissive medium, pilot counter-assay, permissive growth control for S. cerevisiae lifespan shortening project (AID 705;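 active = growth inhibition above 25% in both replicates, a cutoff set 3 SD above the mean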). As to conditions: OD615, 24 h, at 10 µM, stronger effect = higher value.
A short description of test [10]: Restrictive medium S. cerevisiae growth inhibition, OD615, pilot screen of yeast lifespan reduction project, restrictive growth control (AID 706;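 active = growth inhibition above a set limit, 3 SD over mean compound inhibition, in both replicates, cut at about 43% in these data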;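 note: modified DeaD lifespan yeast strain shifted to restrictive glucose medium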). The conditions noted are these: OD615, 48 h, at 10 µM, stronger effect = higher value.
Test [11] in a line: viability gain of MRP-1-high H69AR cells under doxorubicin, pilot screen, MRP-1 activator project, CellTiter-Glo, duplicate (AID 807;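 active = viability increase at or above a cutoff of the median across tested compounds plus 3 SD, cut at about 8.5% in these data, passing the limit was not always enough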;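 note: compound pretreatment 18-22 h then 72 h combined with doxorubicin; 0% = doxorubicin alone and 100% = vehicle without doxorubicin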). As to conditions: H69AR viability with doxorubicin, CellTiter-Glo luminescence; at 10 µM; stronger effect = higher value.
A short description of test [12]: growth suppression of beta-catenin knockout HCT116, pilot screen, human colon tumor cells (AID 823;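 active = cell viability at or below a set limit in both duplicate runs, the limit being the all-compound median minus 4 SD, cut at about 23% in these data, passing the limit was not always enough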;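 note: 0% = wells killed by 20 µM Hyamine and 100% = untreated DMSO cell wells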). The conditions noted are these: CellTiter-Glo, 60 h, at 10 µM, stronger effect = lower value.
Test [13] in a line: growth suppression of PTEN-deleted HCT116, pilot screen, cell-based, HCT116 clonal line, CellTiter-Glo (AID 824;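 active = viability at or below 27.92% in each of two runs, the all-compound median minus 4 SD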;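 note: 0% = 20 µM Hyamine control and 100% = vehicle cell control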). The conditions noted are these: 60 h, at 10 µM, stronger effect = lower value.
A short description of test [14]: inhibitors of the yeast RAM network, pilot screen, dse1pr::URA3 reporter, 5-FOA selection (AID 869;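 active = inhibition over a set limit, the all-compound mean plus 3 SD, in both replicate runs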;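 note: 0% = DMSO wells with no growth and 100% = 10 µM 1-NA-PP1 with full growth; RAM network block rescues cells from 5-FOA so hits raise OD615 growth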). As to conditions: S. cerevisiae dse1pr::URA3 5-FOA growth, OD615, 2 d; at 10 µM; stronger effect = higher value; strain carries analog-sensitive mutant Cbk1 kinase.
[15] abbreviates: H69AR cells + 2 uM doxorubicin, measured here: viability with 2 uM doxorubicin, stronger effect = lower value.
Setting [16] is: H69AR cells, compound alone cytotoxicity.

Inconclusive results are not listed. Calls of active or inactive are those of the source.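 Rule for the calls, unless noted: active = viability at or below 10% of carrier control in both of two separate runs; inconclusive = viability at or below 10% in only one of the two runs; inactive = the rest.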

For orientation: viability means a read-out of living cells in per cent, often relative to untreated cells. As usually defined, the inhibition is the drop in the measured response relative to a control, in per cent. Consider `CCc1cc2c(=O)c(-c3cscn3)coc2cc1O`, for which the viability was 108% in test [1]; 108% (inactive) in test [3]; 63.5% (inactive) in test [4]; 88.8% (inactive) in [5]; 102% in test [6] (setting [15]); 88.8% in [6] (setting [16]). In addition, the Her2 level in test [2] was 96% (inactive). Also, the differential viability (reversal) in [6] (H69AR cells + 2 uM doxorubicin) is -13% (inactive). In addition, the inhibition in [7] is -1.32% (inactive); in test [8], 2.95% (inactive).
In the case of `CCn1c(SCC(=O)Nc2ccccc2F)nc2c(c1=O)SC(C)C2` (configuration not stated), the viability in test [1] is 116%; in test [3], 116% (inactive); in [4], 96.4% (inactive); in [5] it was 95.3% (inactive); in [6] (setting [15]), 83.8%; in [6] (setting [16]), 95.3%. Moreover, the Her2 level in test [2] was 86.5% (inactive). Besides, the differential viability (reversal) in [6] (H69AR cells + 2 uM doxorubicin) was 11.5% (inactive). Besides, the inhibition was -6.03% (inactive) in [7] and 2.54% (inactive) in [8].
Take `OC(CN1CCN(c2ccccc2)CC1)c1ccc2c(c1)CCN2` (configuration not stated): the viability in test [1] is 87.5%; in test [3] it was 87.5% (inactive); in test [4], 95.3% (inactive); in test [5] it was 69.5% (inactive); in test [6] (setting [15]), 95.5%; in test [6] (setting [16]) it was 69.5%. Also, the viability is 83.9% (inactive) in test [12] and 84.4% (inactive) in [13]. Moreover, in [2], the Her2 level is 110% (inactive). The differential viability (reversal) in test [6] (H69AR cells + 2 uM doxorubicin) is -26% (inactive). Besides, the results for the inhibition in test [7], in [8] and in [14] were -2.4% (inactive), 3.33% (inactive) and 0.78% (inactive), respectively. For the same compound, the growth inhibition is -10.4% (inactive) in test [9] and -5.32% (inactive) in test [10]. In addition, in test [11], the viability increase is -6.11% (inactive).
On to `CC[C@H]1OC(=O)C[C@@H](O)[C@H](C)[C@@H](O[C@@H]2O[C@H](C)C[C@H](N(C)C)[C@H]2O)[C@@H](CC=O)C[C@@H](C)C(=O)C=C[C@]2(C)O[C@H]2[C@@H]1C`, for which the viability in test [1] was 162%; in test [3] it was 162% (inactive); in test [4], 53.5% (inactive); in [6] (setting [15]), 45.8%; in [6] (setting [16]), 39.1%. Also, the Her2 level in [2] was 19.5% (active). Also, the differential viability (reversal) in test [6] (H69AR cells + 2 uM doxorubicin) was -6.67% (inactive).
For `Cc1cccc(OCC(=O)N2CCC(c3ccccc3)C2)c1` (configuration not stated), the viability in test [1] is 104%; in [3], 104% (inactive); in test [4], 98% (inactive); in test [5] it was 92.8% (inactive); in test [6] (setting [15]), 90.9%; in test [6] (setting [16]) it was 92.8%. Also, the viability in test [12] is 83% (inactive); in test [13], 83.7% (inactive). For the same compound, in test [2], the Her2 level was 112% (inactive). In addition, the differential viability (reversal) in test [6] (H69AR cells + 2 uM doxorubicin) was 1.84% (inactive). The inhibition was -4.05% (inactive) in test [7], -1.83% (inactive) in [8] and 0.225% (inactive) in test [14]. In addition, the growth inhibition in test [9] is -17.9% (inactive); in test [10], -6.05% (inactive). Besides, in [11], the viability increase was -0.58% (inactive).
As for `CC1CC(C)CN(c2ncnc3c2cnn3-c2ccc(Cl)cc2)C1` (configuration not stated), the viability in test [1] was 91.5%; in test [3], 91.5% (inactive); in test [4] it was 88.5% (inactive); in [5], 80.6% (inactive); in test [6] (setting [15]), 76.9%; in [6] (setting [16]) it was 80.6%. Moreover, the viability in test [12] was 88.1% (inactive); in [13], 95.3% (inactive). Besides, the Her2 level in test [2] is 89.5% (inactive). The differential viability (reversal) in [6] (H69AR cells + 2 uM doxorubicin) is 3.71% (inactive). For the same compound, the inhibition in test [7] is 0.53% (inactive); in test [8], -1.64% (inactive); in test [14], 2.44% (inactive). For the same compound, the figures for the growth inhibition in [9] and in [10] were -5.74% (inactive) and -8.12% (inactive), respectively. Also, the viability increase in [11] was 5.58% (inactive).
Regarding `N#Cc1c(NC(=O)COC(=O)C2CC3C=CC2C3)oc(-c2ccccc2)c1-c1ccccc1` (configuration not stated), the viability is 106% in [1]; 106% (inactive) in test [3]; 78.1% (inactive) in test [4]; 44.6% (active) in [5]; 68.1% in [6] (setting [15]); 44.6% in test [6] (setting [16]). For the same compound, in test [12], the viability was 92.3% (inactive). The Her2 level in [2] was 80% (inactive). Besides, in test [6] (H69AR cells + 2 uM doxorubicin), the differential viability (reversal) is -23.4% (inactive). For the same compound, the inhibition was -0.26% (inactive) in test [7], -0.36% (inactive) in test [8] and 3.41% (inactive) in test [14]. Besides, the figures for the growth inhibition in [9] and in [10] were -17.5% (inactive) and -14.6% (inactive), respectively. The viability increase in [11] was -5.47% (inactive).
For the compound `Cc1ccc(CCNC(=O)C2CCCN2S(=O)(=O)c2ccc3c(c2)CCC(=O)N3)cc1` (configuration not stated), the viability in test [1] was 87.5%; in test [3], 87.5% (inactive); in test [4] it was 91.8% (inactive); in test [5] it was 101% (inactive); in [6] (setting [15]), 96.2%; in test [6] (setting [16]), 101%. The viability was 101% (inactive) in test [12] and 98.8% (inactive) in [13]. Besides, the Her2 level in test [2] is 93.5% (inactive). In test [6] (H69AR cells + 2 uM doxorubicin), the differential viability (reversal) is 4.97% (inactive). Also, the inhibition in test [7] was -1.33% (inactive); in test [8], 11.2% (inactive); in [14], 2% (inactive). Also, the growth inhibition in [9] is -8.07% (inactive); in test [10], -8.79% (inactive). Moreover, the viability increase in test [11] was 3.43% (inactive).
On to `Cc1ccc(-n2ncc3c(N4CCN(c5ccccc5)CC4)ncnc32)c(C)c1`, for which the viability in test [1] was 93%; in test [3], 93% (inactive); in test [4], 57.9% (inactive); in test [5], 80.3% (inactive). In addition, the Her2 level in test [2] is 79% (inactive). Moreover, the results for the inhibition in test [7] and in test [8] were -2.93% (inactive) and 1.94% (inactive), respectively.
Take `CCOC(=O)c1sc(NC(=O)CSc2nnc(-c3ccco3)n2CC)c(C(=O)OCC)c1C`: the viability was 101% in test [1], 101% (inactive) in test [3], 77.5% (inactive) in test [4] and 74.2% (inactive) in [5]. Further, the Her2 level in test [2] was 71% (inactive). Further, the results for the inhibition in test [7] and in test [8] were -0.66% (inactive) and -0.32% (inactive), respectively.
As for `Cc1onc(-c2ccccc2Cl)c1C(=O)NCCn1c(C)cc2ccccc21`, the viability in test [1] is 79%; in [3], 79% (inactive); in test [4], 78.3% (inactive); in test [5] it was 83.3% (inactive); in [6] (setting [15]) it was 89.6%; in [6] (setting [16]), 83.3%. Further, the viability is 78.8% (inactive) in test [12] and 85.7% (inactive) in test [13]. In test [2], the Her2 level is 80.5% (inactive). For the same compound, the differential viability (reversal) in test [6] (H69AR cells + 2 uM doxorubicin) is -6.36% (inactive). For the same compound, the inhibition is -3.2% (inactive) in test [7], 1.17% (inactive) in test [8] and 1.56% (inactive) in [14]. Further, the growth inhibition in test [9] is -8.05% (inactive); in [10], 0.31% (inactive). The viability increase in [11] is -2.02% (inactive).
Consider `CCOc1ccccc1N1C(=O)c2ccc(C(=O)Nc3cccnc3)cc2C1=O`, for which the viability in test [1] is 94.5%; in test [3], 94.5% (inactive); in [4], 88.2% (inactive); in [5] it was 102% (inactive); in [6] (setting [15]) it was 100%; in test [6] (setting [16]), 102%. For the same compound, the viability in test [12] is 107% (inactive); in [13] it was 98.7% (inactive). In test [2], the Her2 level was 94% (inactive). The differential viability (reversal) in test [6] (H69AR cells + 2 uM doxorubicin) is 2.08% (inactive). The inhibition in test [7] is -1.6% (inactive); in [8] it was -2.13% (inactive); in test [14], 3.15% (inactive). Also, the growth inhibition is -15.8% (inactive) in test [9] and -21.7% (inactive) in test [10]. In [11], the viability increase was 0.54% (inactive).
